The target in the assay is Atrial natriuretic peptide receptor 1 (Homo sapiens) (UniProt P16066). As to the kind of experiment: Natriuretic polypeptide receptor (hNpr1) antagonism - Pilot CMLD screen (AID 1347052).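 Further: HEK293 cells with hNpr1 stimulated by hNppA peptide at 0.1 nM; cGMP level read as GloSensor luciferase luminescence after agonist stimulation; series mostly up to about 9.2 µM.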

Results filed as inconclusive are left out. A call without a number means that no potency is given here. The source made the active and inactive calls. The call rests on the fitted dose curve.

Chain of Atrial natriuretic peptide receptor 1 (Homo sapiens) (P16066 whole entry, looked up): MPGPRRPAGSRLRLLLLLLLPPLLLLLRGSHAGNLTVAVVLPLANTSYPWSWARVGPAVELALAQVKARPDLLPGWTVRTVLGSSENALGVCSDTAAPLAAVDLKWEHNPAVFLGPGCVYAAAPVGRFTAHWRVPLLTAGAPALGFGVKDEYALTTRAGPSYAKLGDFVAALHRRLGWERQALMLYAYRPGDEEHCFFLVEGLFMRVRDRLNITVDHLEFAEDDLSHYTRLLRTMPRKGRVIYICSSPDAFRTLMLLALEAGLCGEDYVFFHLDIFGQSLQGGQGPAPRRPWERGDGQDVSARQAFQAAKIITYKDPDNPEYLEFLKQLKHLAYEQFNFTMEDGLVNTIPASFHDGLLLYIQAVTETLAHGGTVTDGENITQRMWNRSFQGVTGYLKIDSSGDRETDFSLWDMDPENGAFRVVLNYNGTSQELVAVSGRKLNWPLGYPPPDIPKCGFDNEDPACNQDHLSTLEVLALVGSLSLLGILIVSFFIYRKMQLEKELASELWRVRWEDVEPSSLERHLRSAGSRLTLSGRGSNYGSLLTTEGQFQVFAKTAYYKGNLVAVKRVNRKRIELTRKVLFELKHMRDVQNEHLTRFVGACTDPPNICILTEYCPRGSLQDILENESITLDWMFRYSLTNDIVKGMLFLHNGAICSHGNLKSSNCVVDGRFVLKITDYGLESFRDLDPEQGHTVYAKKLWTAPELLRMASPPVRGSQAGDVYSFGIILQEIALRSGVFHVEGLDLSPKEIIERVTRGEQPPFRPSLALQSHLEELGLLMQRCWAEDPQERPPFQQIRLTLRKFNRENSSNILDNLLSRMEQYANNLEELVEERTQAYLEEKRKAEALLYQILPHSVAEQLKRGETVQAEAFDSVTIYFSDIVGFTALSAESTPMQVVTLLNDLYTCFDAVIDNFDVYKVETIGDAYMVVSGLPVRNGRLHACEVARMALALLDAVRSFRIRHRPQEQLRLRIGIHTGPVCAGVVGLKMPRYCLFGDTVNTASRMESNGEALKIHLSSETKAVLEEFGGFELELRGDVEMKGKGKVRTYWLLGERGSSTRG

`COc1cccc([C@H]2Oc3ccc(OC)cc3C(=NO[C@@H](C)CN3CCCCc4nc(C)c(C)cc43)[C@H]2O)c1`: the Potency result was “inactive”.

For the origin of these results see PubChem BioAssay (NCATS).
